Screening data (PubChem)
Rows were chosen to be rich in hits. Some 10% of all compounds tested hit in one or more screens of this group.
ELG1 DNA repair – inhibitors of ELG1-dependent DNA repair in HEK293T cells; HEK293T ELG1-luciferase reporter, luminescence, 16 h; DNA damage induced by 5-fluorouridine; Potency, µM (top dose mostly 46.1 µM), most hits filed as inhibitors; 330,000 compounds, 2.3% hits; AID 504467; note: nearly all actives have a fitted effect of over 55% in size
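Step one: seed 2,000 cells per well. Step two: pin-transfer compound or DMSO alongside 5-fluorouridine. Step three: incubate 16 hr, 37 °C, 5% CO2. Step four: add ONE-Glo, wait 30 min, read luminescence.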
Gal4-VP16 FLuc – inhibits Gal4-VP16 luciferase reporter, ROR gamma counter-screen; AID 2546; Potency, µM (highest dose often 53.6 µM), hits mostly inhibitors; 310,000 compounds, 3.5% hits; Drosophila S2 Gal4-VP16 UAS-luciferase, luminescence, 20 h;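 note: Gal4-VP16 expression switched on by copper sulfate through the metallothionein promoter; nearly all actives have a fitted effect of over 50% in size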
MCF10A rerep – DNA re-replication induction in MCF 10a cells; AID 624296; 350,000 compounds, 2.9% hits; Potency, µM (series often up to 46.1 µM), most hits filed as activators; MCF 10A DNA re-replication, Hoechst nuclear intensity, 48 h; note: nearly all actives have a fitted effect of over 50% in size
SW480 rerep – DNA re-replication induction in SW480 cells; SW480 DNA re-replication, Hoechst DNA content imaging, 48 h; Potency, µM (series often up to 46.1 µM), actives largely listed as activators; 340,000 compounds, 1.8% hits; note: nearly all actives have a fitted effect of over 55% in size
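Quantitative HTS format with DMSO vehicle controls; 48 hr drug incubation at 37 C, then 40 min Hoechst staining and scanning imager measurement at 405 nm excitation.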
RORgamma inh – blocks mouse ROR gamma transcriptional activity. P51450. Drosophila S2 Gal4-RORgamma UAS-luciferase reporter, 20 h. Potency, µM (series often up to 53.6 µM), hits mostly inhibitors. 310,000 compounds, 5.4% hits; note: nearly all actives have a fitted effect of over 60% in size
Target sequence (P51450 whole entry, looked up, the tested form may be a part): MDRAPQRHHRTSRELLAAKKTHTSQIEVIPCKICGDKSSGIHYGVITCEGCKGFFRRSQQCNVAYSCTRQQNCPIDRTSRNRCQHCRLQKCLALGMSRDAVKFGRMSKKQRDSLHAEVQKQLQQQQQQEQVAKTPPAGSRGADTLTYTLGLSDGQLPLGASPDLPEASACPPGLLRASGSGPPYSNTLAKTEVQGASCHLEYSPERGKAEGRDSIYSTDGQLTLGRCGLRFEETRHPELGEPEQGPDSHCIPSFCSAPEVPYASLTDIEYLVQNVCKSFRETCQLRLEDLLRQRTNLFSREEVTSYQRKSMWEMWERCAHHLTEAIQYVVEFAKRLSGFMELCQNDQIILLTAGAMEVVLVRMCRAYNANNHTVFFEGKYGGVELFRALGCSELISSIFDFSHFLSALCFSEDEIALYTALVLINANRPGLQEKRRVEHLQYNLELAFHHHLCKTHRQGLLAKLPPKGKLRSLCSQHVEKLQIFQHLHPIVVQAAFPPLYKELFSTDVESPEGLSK
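Luciferase reporter read in Schneider cells carrying Gal4-RORγ (mouse) and UAS-Photinus luciferase; cells given compound 1 h before 700 uM copper sulfate induction, then incubated 20 h at ambient temperature.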
Hits are given with their value. Calls come from the whole dose curve; as a rule, active = well fitted curve in the direction sought with a large enough effect; inconclusive = small, poorly fitted or top-dose-only effect, or another doubt; inactive = no such curve, though single readings can be large; an effect the other way counts as inactive or inconclusive.

How did COc1cc(NC(=S)NCCc2ccccc2)c(OC)cc1NC(=O)CC(C)C do in these assays?
ELG1 DNA repair: inactive; Gal4-VP16 FLuc: inconclusive; MCF10A rerep: inactive; SW480 rerep: inactive; RORgamma inh: 10µM

Results for Nc1cc2c3ccccc3ccc2c2ccccc12 ?
MCF10A rerep: inconclusive; SW480 rerep: 21µM

What do the screens show for `C/C(=N/O)c1ccccn1`?
ELG1 DNA repair: inactive; Gal4-VP16 FLuc: inactive; MCF10A rerep: inactive; SW480 rerep: inactive; RORgamma inh: inactive

What do the screens show for `C/C(=N\NC(=O)Cc1cccc2ccccc12)c1ccncc1`?
ELG1 DNA repair: inactive; Gal4-VP16 FLuc: inconclusive; MCF10A rerep: inconclusive; SW480 rerep: inconclusive; RORgamma inh: inconclusive

What do the screens show for `Cc1noc(C)c1-c1ccc2ncnc(N(C)Cc3ccco3)c2c1`?
Gal4-VP16 FLuc: inconclusive; RORgamma inh: 13µM

Results for CC(C)CNC(=S)N1CCN(C(c2ccccc2)c2ccccc2)CC1 ?
ELG1 DNA repair: inactive; Gal4-VP16 FLuc: inconclusive; MCF10A rerep: inactive; SW480 rerep: inactive; RORgamma inh: 13µM

Results for O=C(Nc1ccn(CCCN2CCN(c3ccccn3)CC2)c(=O)n1)OCc1ccccc1 ?
MCF10A rerep: inactive; SW480 rerep: inactive

What do the screens show for `COC(=O)N/N=C/c1ccc([N+](=O)[O-])s1`?
ELG1 DNA repair: inconclusive; Gal4-VP16 FLuc: inactive; MCF10A rerep: inactive; SW480 rerep: inconclusive; RORgamma inh: inactive

How did COc1ccc(NC(=O)CSCC(=O)N(C)CCOc2ccc(Cl)cc2)cc1 do in these assays?
ELG1 DNA repair: inactive; MCF10A rerep: inactive; SW480 rerep: inactive

What do the screens show for `CCC(C)(C)NC(=O)C(c1cccc(OC)c1)N(C(=O)CNC(=O)c1cccs1)c1cccnc1` (centres undefined)?
ELG1 DNA repair: inactive; Gal4-VP16 FLuc: inactive; MCF10A rerep: inactive; SW480 rerep: inactive; RORgamma inh: inactive

Results for CCCCC(C)/C=C(C)/C=C(\C)C(=O)NC1=CC(O)(/C=C/C=C/C=C/C(=O)NC2=C(O)CCC2=O)C2OC2C1=O (centres undefined) ?
Gal4-VP16 FLuc: 1.26µM; RORgamma inh: 0.562µM

What do the screens show for `OCCCNc1nc(-c2ccccc2)c2cc(Br)ccc2n1`?
ELG1 DNA repair: inactive; Gal4-VP16 FLuc: inactive; MCF10A rerep: 4.6µM; SW480 rerep: inconclusive; RORgamma inh: inactive

Results for CCNc1nc(SCC(=O)OC)nc(N(C)C)n1 ?
ELG1 DNA repair: inconclusive; Gal4-VP16 FLuc: inactive; MCF10A rerep: inactive; SW480 rerep: inactive; RORgamma inh: inactive

How did O=C(CN1C(=O)NC2(CCc3ccccc32)C1=O)c1ccc(F)cc1 (centres undefined) do in these assays?
ELG1 DNA repair: inactive; MCF10A rerep: inactive; SW480 rerep: inactive

What do the screens show for `Cn1c(=O)n(Cc2ccccc2)c(=O)c2c1nc1n2CCCN1CCc1ccccc1`?
ELG1 DNA repair: 23µM; Gal4-VP16 FLuc: inactive; MCF10A rerep: inconclusive; SW480 rerep: inactive; RORgamma inh: inactive

Results for N/C(=N\OC(=O)c1cccc(F)c1)c1ccccn1 ?
ELG1 DNA repair: inconclusive; Gal4-VP16 FLuc: inconclusive; MCF10A rerep: inactive; SW480 rerep: inactive; RORgamma inh: inconclusive

How did O=C(NC(=S)Nc1cc(C(F)(F)F)ccc1Cl)c1ccccc1 do in these assays?
ELG1 DNA repair: inactive; Gal4-VP16 FLuc: inconclusive; MCF10A rerep: inactive; SW480 rerep: inconclusive; RORgamma inh: 2.5µM

Results for Cc1nc(NCc2ccccc2)c2nc(-c3ccccc3)n(CCCN3CCOCC3)c2n1 ?
Gal4-VP16 FLuc: inactive; RORgamma inh: inactive

Results for COc1ccc(C(=O)C2CCCN(Cc3ccc4nonc4c3)C2)c(OC)c1 (centres undefined) ?
ELG1 DNA repair: inconclusive; Gal4-VP16 FLuc: inactive; MCF10A rerep: inactive; SW480 rerep: inactive; RORgamma inh: inactive

Results for CN1CCCN(S(=O)(=O)c2cccc(C(F)(F)F)c2)c2nc3ccccc3nc21 ?
ELG1 DNA repair: inactive; MCF10A rerep: 21µM; SW480 rerep: inconclusive

How did C=C1C(=O)O[C@H]2C[C@]3(C)C([C@@H](OC(=O)/C(C)=C/C)[C@H]12)[C@](C)(O)CC[C@H]3O (some centres undefined) do in these assays?
ELG1 DNA repair: inactive; Gal4-VP16 FLuc: inconclusive; MCF10A rerep: inactive; SW480 rerep: inactive; RORgamma inh: 11µM
